Bioassay records: PubChem, National Center for Advancing Translational Sciences (NCATS)
HT1080 IDH1KD tx = qHTS for induction of synthetic lethality in tumor cells producing 2HG: qHTS for the HT-1080-IDH1KD cell line. HT-1080 IDH1 knockdown viability, ATP luminescence, 48 h. Potency, µM (titrated, usually from 46.1 µM), for inactives: top-dose activity, negative = toxicity, hits mostly cytotoxic. 360,000 compounds, 2% hits. AID 686971, 2013;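 further: 0% = DMSO wells and -100% = cell-free medium wells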
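Luminescent ATP read-out (CellTiter-Glo, 10 min at room temperature) after 48 h compound exposure at 37 °C gave viability of IDH1-knockdown HT-1080 cells. Activity was normalised to DMSO and cell-free wells, then fitted as concentration-response curves.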
HepG2 tox = qHTS for Inhibitors of TGF-b: Cytotox Counterscreen; AID 588856, 2011; HepG2 CAGA-GFP viability, ATP luminescence, 18 h; 410,000 compounds, 0.76% hits; Potency, µM (highest dose often 46.1 µM), for inactives: top-dose activity change, negative = cytotoxicity, usual class: cytotoxic
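HepG2 CAGA-GFP cells (1000/well, DMEM with 1% FBS) received compound, then TGF-beta at 500 pg/mL final, and were incubated 18 hours at 37 degrees C. Viability was read by CellTiter-Glo luminescence. Media-only wells were set as complete cell-killing and DMSO as no toxicity.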
HT1080NT lethal = qHTS for induction of synthetic lethality in tumor cells producing 2HG: qHTS for the HT-1080-NT fibrosarcoma cell line | Potency, µM (top dose mostly 46.1 µM), for inactives: top-dose activity, negative = less viability, hits mostly cytotoxic | HT-1080-NT fibrosarcoma viability, CellTiter-Glo ATP luminescence, 48 h | 360,000 compounds, 1.6% hits | AID 686970, 2013;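 further: NT is the 2HG producing partner of a matched IDH1 knockdown line; 0% = DMSO-treated cells and -100% = media-only wells without cells; nearly all actives have a fitted effect of over 55% in size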
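A 48-hour cytotoxicity screen used HT-1080-NT cells plated 2 hours before compound delivery. ATP-based CellTiter-Glo luminescence measured viability, normalized to DMSO and no-cell controls.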
ATXN viability = Viability Counterscreen for Primary qHTS for Inhibitors of ATXN expression | 400,000 compounds, 0.49% hits | Potency, µM (doses to about 56.7 µM), hits mostly cytotoxic | S2 cells (HEK-293 line with an ATXN2-luciferase reporter) viability, CellTiter-Fluor protease fluorescence, 24 h; further: nearly all actives have a fitted effect of over 40% in size
TGFb inhibitor = qHTS for Inhibitors of TGF-b | HepG2 CAGA-GFP TGF-b/SMAD3 reporter, GFP fluorescence, 18 h; TGF-beta stimulated, 500 pg/mL final | Potency, µM (series often up to 46.1 µM), for inactives: top-dose activity, negative = inhibition, most hits filed as inhibitors | 410,000 compounds, 1.2% hits | AID 588855, 2011; further: on the % scale 0 is the no-effect control and ±100 the full control effect; nearly all actives have a fitted effect of over 65% in size
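Using HEPG2 CAGA-GFP reporter cells at 1000 cells/well, we pinned test compounds, stimulated with recombinant TGF-beta (500 pg/mL final) and measured total well GFP after 18 h.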
ATXN2 expr inh = Primary qHTS for Inhibitors of ATXN expression | HEK-293 ATXN2-luciferase reporter, luminescence, 24 h | Potency, µM (doses to about 57 µM), for inactives: at the top dose activity change, negative = inhibition, hits mostly inhibitors | 360,000 compounds, 0.72% hits | AID 1745845, 2022; further: on the % scale 0 is the no-effect control and ±100 the full control effect; nearly all actives have a fitted effect of over 55% in size
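qHTS (up to 57 uM final) was run with 24 h compound exposure of reporter cells at 37 °C. Each well was multiplexed: SteadyGlo luminescence measured ATXN2-luciferase expression after a fluorogenic Gly-Phe-AFC viability readout (25 uM final).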
The depositor's hits bear a star; i = inactive; ? = inconclusive; . = no result given; [ ] = dose if it differs, or a comment. Most compounds without a hit are left out; they make up all but 3.8% or so of the library. The call rests on the fitted dose curve; in most records, active means well fitted curve in the direction sought with a large enough effect; inconclusive means small, poorly fitted or top-dose-only effect, or another doubt; inactive means no such curve, though single readings can be large; an effect the other way counts as inactive or inconclusive. Potency means the concentration at half of the fitted maximal effect.

SMILES	HT1080 IDH1KD tx	HepG2 tox	HT1080NT lethal	ATXN viability	TGFb inhibitor	ATXN2 expr inh
Cc1ccccc1Cn1nnc2c1C(=O)c1ccccc1C2=O	23.1µM*	-88.3%	-9.0%	i	3.55µM*	-16.6%
Cc1c(CNCc2ccc(OC(C)C)cc2)c(C(=O)O)c(C)n1Cc1ccc(Cl)cc1	.	-12.4%	.	i	-2.6%	1.6%
COc1ccc2[nH]c3c(c2c1)CCN1C(=O)C(CC(=O)NC/C=C(\C)CCC=C(C)C)C[C@H](C(=O)N(C(C)C)C(C)C)[C@@]31C (stereo partly drawn)	?	-103.4%	?	i	15.8µM*	2.2%
COC(=O)c1ccccc1NC(=O)c1cccc(NC(=O)c2ccc(Br)o2)c1C	10µM*	-8.2%	12.6µM*	i	4.5%	4.6%
CC(C)(C)Cn1c(N)nc2ccc(-c3[nH]c(C(C)(C)C)nc3-c3ccc(F)cc3)nc21	.	.	.	.	.	27.3µM*
Cc1ccc(C)c(S(=O)(=O)N2CCN(C(=O)c3ccc(OCc4c(C)noc4C)cc3)CC2)c1	-9.2%	14.1µM*	-2.6%	i	-20.1%	0.0%
O=C(Nc1ccc(Cl)cn1)c1ccccc1[N+](=O)[O-]	18.4µM*	6.6%	?	i	3.7%	-3.1%[11.3 µM]
COc1cccc(NC(=O)Cn2nnc(-c3nc(-c4ccccc4)no3)c2N)c1	.	-27.3%	.	.	?	.
O=C(Nc1c(C(=O)c2ccccc2)oc2ccccc12)c1cc(-c2ccccc2O)n[nH]1	18.4µM*	-12.0%	?	i	-18.4%	-6.7%
COc1ccccc1-c1cc(C(F)(F)F)nc(S(=O)(=O)CCCC(=O)Nc2cc(C)on2)n1	4.11µM*	-35.4%	9.2µM*	.	-6.1%	?
NC1C(N)C(N)C1N (stereo not drawn)	3.7%	.	9.2%	.	.	.
COc1ccc(-c2cc(C3C4C=CCCC4(C)C(=O)N3Cc3ccccc3)ccc2F)cc1 (stereo not drawn)	.	-7.9%	.	.	11.2µM*	.
COc1ccc(C(=O)CCS(=O)(=O)c2ccc(C)cc2)cc1	?	7.08µM*	8.3%	i	?	6.3%
O=C(NCCN1CCCCC1)c1ccc(Oc2cc(Cl)cc(Cl)c2)o1	25.9µM*	-6.5%	?	i	?	-2.4%
Cc1ccc(NS(=O)(=O)c2ccc3c(c2)C(=O)c2ccccc2C3=O)c(C)c1	-29.7%	2.7%	-28.6%	i	-7.7%	-4.8%
Cc1ccc(-c2csc3ncnc(Sc4nnc(CN5CCCCCC5=O)o4)c23)cc1	-11.3%	-99.9%	-0.2%	.	0.0%	28.2µM*
N#Cc1c(Nc2ccccc2Cl)s[nH]c1=O	16.4µM*	-143.5%	?	i	0.0%	-11.0%
CCOc1cccc(C2C=C(c3ccc4c(c3)OCO4)NC(c3cccc(Br)c3)N2)c1O (stereo not drawn)	.	-54.4%	.	.	?	.
Cc1csc(SCC(=O)NCC2Cc3cc(-c4cncnc4)ccc3O2)n1 (stereo not drawn)	.	.	.	i	.	.
O=C(c1ccc2c(c1)OCCO2)N1CCN(c2nc(-c3cccs3)nc3ccccc23)CC1	-11.4%	.	-19.0%	.	.	.
N#Cc1ccc(CN2C(=O)c3ccccc3Sc3ccc(C(=O)OCc4ccco4)cc32)cc1	.	0.0%	.	i	1.7%	6.1%
CCn1cc2nc(SCC(=O)Nc3ccc(OC)c(OC)c3)n(Cc3ccc(OC)cc3)c(=O)c2n1	-18.4%	-4.3%	-21.1%	i	-16.8%	0.9%
C/C(=N\NC(=O)CSCc1ccc([N+](=O)[O-])cc1)c1ccccc1O	-19.5%	-17.9%	-5.2%	?	?	17.8µM*
OCC1(CCOc2ccccc2)CCN(Cc2cn[nH]c2-c2ccc(F)cc2)CC1	23.1µM*	-33.2%	?	i	?	-19.7%
Cc1ccc(NC(=O)C2CCCN2S(=O)(=O)c2cccc3cccnc23)cc1C (stereo not drawn)	.	-17.5%	.	.	?	.
SMILES	HT1080 IDH1KD tx	HepG2 tox	HT1080NT lethal	ATXN viability	TGFb inhibitor	ATXN2 expr inh
Cc1ccccc1S(=O)(=O)Cc1ccc(C(=O)N2CCN(c3cccc(C)c3C)CC2)o1	6.51µM*	-17.2%	5.8µM*	17.8µM*	?	12.6µM*
Cn1nnnc1Sc1ncnc2scc(-c3ccc4c(c3)OCO4)c12	.	2.6%	.	?	?	?
O=C(Nc1ccc(Oc2c(F)c(F)c(F)c(F)c2F)cc1)OC1CCN2Cc3ccccc3N=C12 (stereo not drawn)	?	10µM*	?	?	10µM*	?
CCCN(CCC)CCCNC(=O)C1CCN(c2nc3ccc(CC)cc3s2)CC1	.	-50.6%	.	.	?	.
COc1cccc(C(=O)Nc2cccc(C(=O)OCc3cc(=O)n4nc(C5CC5)sc4n3)c2)c1	.	6.7%	.	?	19.6%	4.6%
COc1ccc(CC(N)c2csc(NC(=O)Nc3cccc(C(F)(F)F)c3)n2)cc1 (stereo not drawn)	16.4µM*	-113.8%	18.4µM*	?	?	?
O=C1OC(c2ccccc2)(c2cc(Br)ccc2O)c2ccccc21 (stereo not drawn)	20.6µM*	-182.9%	16.4µM*	.	20µM*	?
CCOC(=O)c1ccc([N+](=O)[O-])c(CS(=O)(=O)c2ccc(Cl)cc2)c1	0.0%	-8.2%	-6.7%	i	-3.9%	.
O=C(Nc1ccc(F)c(F)c1)C1CCCN1S(=O)(=O)c1cccc2nsnc12 (stereo not drawn)	.	-3.8%	.	?	?	-17.6%
O=C(CC1N=C2c3ccccc3N=C(SCc3ccccc3Cl)N2C1=O)NC1CCCCC1 (stereo not drawn)	.	-16.8%	.	.	?	.
Cc1ccc(-c2[nH]ncc2/C=N/n2c(COc3ccccc3C)nc3ccccc3c2=O)cc1	?	5.62µM*	?	.	12.6µM*	28.2µM*
CC(=O)CC1OC(=O)C(Br)=C1NCc1ccccc1 (stereo not drawn)	0.891µM*	7.94µM*	3.55µM*	.	10µM*	?
COc1ccc(-n2cnc3cc(C(=O)NCCC4=CCCCC4)ccc32)cc1	.	-43.0%	.	?	?	?
CCc1nnc(NC(=O)c2nc(SCc3ccc(F)cc3)ncc2Cl)s1	.	-10.4%	.	?	-10.9%	7.9%
Cc1cc(OCC(=O)Nc2ccncc2)cc(C)c1Br	10.3µM*	-1.0%	-23.5%	i	-1.6%	-21.2%
CCOC(=O)C1=C(CNCc2ccc(Cl)cc2)NC(=O)NC1c1ccccc1 (stereo not drawn)	.	-36.6%	.	?	?	-23.7%
Cc1noc(C)c1S(=O)(=O)NCCc1csc2nc(-c3ccc(F)cc3)nn12	.	-24.1%	.	.	-25.8%	.
CC(C)N(C(=O)[C@H]1CC(CC(=O)NCc2cccc(C(F)(F)F)c2)C(=O)N2CCc3c([nH]c4ccccc34)[C@]12C)C(C)C (stereo partly drawn)	1.6%	-91.9%	1.2%	.	12.6µM*	?
CCC1C(=O)NCCN1Cc1ccc2c(c1)CN(Cc1cccc(OC)c1OC)CCO2 (stereo not drawn)	.	.	.	i	.	.
C[C@@]12CCC=C[C@H]1[C@H](c1ccc3ccccc3c1Br)N(Cc1ccccc1)C2=O	?	-35.3%	?	35.5µM*	?	?
